Screening results (PubChem)
An excerpt weighted towards active compounds, which were near 11% of everything screened.
NPSR antagonist – blocks cAMP signaling of the human neuropeptide S receptor. Q6W5P4. CHO-NPSR cells, cAMP TR-FRET, antagonist mode. Potency, µM (series often up to 38.3 µM), inactives show top-dose activity change, negative = inhibition, actives largely listed as inhibitors. 220,000 tested, 1% active; active = well fitted curve in the direction sought with a large enough effect; inconclusive = small, poorly fitted or top-dose-only effect, or another doubt; inactive = no such curve, though single readings can be large; an effect the other way counts as inactive or inconclusive; also: potency is read from the fitted curve at half-maximal effect; nearly all actives have a fitted effect of over 50% in size
IMPase inh – cell-permeable inhibitors of inositol monophosphatase (IMPase). 120,000 tested, under 10 active. inhibition (IP1 accumulation), % at 46.1 µM. P97697. CHO-M1 cells, IP1 accumulation, HTRF TR-FRET ratio; active = well fitted curve in the direction sought with a large enough effect in the signal ratio, not every such curve was filed as active; inconclusive = small, poorly fitted or top-dose-only effect, or a change in a side signal; inactive = no such curve, though single readings can be large or run the other way; the % refers to the signal ratio;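 also: cells stimulated with carbachol in lithium chloride buffer; plate controls were DMSO basal wells for no effect and reference inhibitor wells for full effect; higher means more IMPase inhibition seen as more IP1 and lower FRET ratio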
Target sequence (P97697 whole entry, looked up): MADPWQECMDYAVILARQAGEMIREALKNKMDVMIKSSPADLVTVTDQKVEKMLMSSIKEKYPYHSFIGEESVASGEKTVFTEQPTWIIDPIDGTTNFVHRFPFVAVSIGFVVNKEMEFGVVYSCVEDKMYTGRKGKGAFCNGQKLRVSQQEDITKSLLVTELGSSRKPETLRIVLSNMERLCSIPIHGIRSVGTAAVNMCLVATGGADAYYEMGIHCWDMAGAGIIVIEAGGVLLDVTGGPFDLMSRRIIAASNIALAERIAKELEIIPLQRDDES
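The IP-One HTRF competitive assay in carbachol-stimulated CHO-M1 cells quantifies cellular IP1. Compounds spanned up to 46 uM final, and activity is expressed as AC50 from concentration-response fits of the ratio and donor data.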
ALDH1A1 block – inhibitors of human aldehyde dehydrogenase 1A1. 220,000 tested, 7.3% active. Potency, µM (titrated, usually from 75.3 µM), inactives show at the highest dose activity, negative = inhibition, usual class: inhibitors. Purified ALDH1A1, NADH fluorescence, propionaldehyde substrate;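 also: potency is read from the fitted curve at half-maximal effect; plate controls were no enzyme wells and a reference inhibitor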
Target sequence (P00352 whole entry, looked up): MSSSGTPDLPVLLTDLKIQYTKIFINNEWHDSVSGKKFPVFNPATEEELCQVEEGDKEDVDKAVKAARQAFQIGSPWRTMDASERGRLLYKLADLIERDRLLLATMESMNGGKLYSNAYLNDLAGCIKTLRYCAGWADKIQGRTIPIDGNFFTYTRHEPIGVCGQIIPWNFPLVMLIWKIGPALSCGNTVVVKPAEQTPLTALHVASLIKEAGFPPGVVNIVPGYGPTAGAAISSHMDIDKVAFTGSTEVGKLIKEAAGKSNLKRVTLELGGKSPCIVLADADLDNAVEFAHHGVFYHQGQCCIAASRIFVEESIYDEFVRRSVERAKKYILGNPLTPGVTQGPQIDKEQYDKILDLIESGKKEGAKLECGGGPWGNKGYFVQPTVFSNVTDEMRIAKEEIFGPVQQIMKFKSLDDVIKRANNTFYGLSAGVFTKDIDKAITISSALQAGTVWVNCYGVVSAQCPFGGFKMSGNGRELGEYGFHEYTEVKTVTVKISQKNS
PNC assembly inh – perinucleolar compartment assembly inhibition; 140,000 tested, 3.1% active; activity change (PNC), negative = inhibition, % at 10 µM; PC3M PTB-GFP, PNC prevalence imaging, 16 h; stronger effect = lower value; AID 2417;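 active = readout at or below -70, meaning at least 70% loss of cells showing the perinucleolar compartment, a nuclear body marking cancer cells; inconclusive = readout between -30 and a set limit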;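 also: plate controls were DMSO wells for no effect and camptothecin positive control wells for full effect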
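PC3M cells stably expressing PTB-GFP, 750–1000 cells/well, treated 16 h at 37 °C with compound (23 nl of library stock), in duplicate. After paraformaldehyde fixation and Hoechst stain, imaged at 20x; PNC prevalence scored by image analysis.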
HPGD inh – blocks human HPGD enzyme activity | Potency, µM, without a hit: at the top dose activity change, negative = inhibition, usual class: inhibitors | 150,000 tested, 4.3% active | purified HPGD, NADH fluorescence kinetic, PGE2 substrate | P15428; also: potency is read from the fitted curve at half-maximal effect
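20 nM HPGD preincubated 15 min at room temperature with compound in 50 mM Tris-HCl pH 8, 0.01% Tween 20. Started with 1 mM NAD+ and 30 uM prostaglandin E2; NADH fluorescence (360/450 nm) read 5 times over 30-s intervals, last minus first.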
IMPase Li inh – membrane-permeable IMPase blocker, potentiated with lithium. 210,000 tested, 0.35% active. CHO-M1 cells, IP1 TR-FRET (IP-One), carbachol + lithium. Potency, µM (top dose mostly 59.4 µM), inactives show at the highest dose activity, negative = IMPase inhibition, actives largely listed as inhibitors; active = well fitted curve in the direction sought with a large enough effect; inconclusive = small, poorly fitted or top-dose-only effect, or another doubt; inactive = no such curve, though single readings can be large; an effect the other way counts as inactive or inconclusive;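 also: IP1 builds up when IMPase is blocked and the TR-FRET signal falls; potency is read from the fitted curve at half-maximal effect; plate controls were basal vehicle for no effect and high inhibitor control for full effect; nearly all actives have a fitted effect of over 50% in size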
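Lithium-sensitised IP1 accumulation assay; M1-expressing CHO cells treated 30 min at 37C with compound. Competitive antibody detection by time-resolved FRET followed a 10 min room-temperature lysis step.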
The depositor's hits bear a star; ? = inconclusive; . = no result given; [ ] = another dose, or the depositor's remark. Unless noted, calls follow the shape of the dose curve; as a rule, active = well fitted inhibition curve with a large enough effect (not every such curve was filed as active); inconclusive = small, poorly fitted or top-dose-only effect, or another doubt; inactive = no such curve, though single readings can be large or run the other way. Unless noted, % is scaled to controls: 0 for no effect and ±100 for the full control effect.

SMILES	NPSR antagonist	IMPase inh	ALDH1A1 block	PNC assembly inh	HPGD inh	IMPase Li inh
COc1ccc(CCN2C(=NC(=O)CCC(=O)O)SC3CS(=O)(=O)CC32)cc1 (stereo not given)	5%[46.1 µM]	2	-1%	0	-22%	0%[38.3 µM]
O=C1C2CCCN2C(c2ccccc2)N1c1ccc(Cl)cc1 (stereo not given)	13%[46.1 µM]	?	3%	?	4%	0%
COc1ccc(/C=C/C(=O)c2cc(F)ccc2OC(=O)c2ccccc2C)cc1OC	19%	.	6%	-88*	-16%	8%
CCOc1ccc(Cc2noc3c2C(=O)CCC3)cc1OCC	5%	.	6%	.	.	1%
CCOC(=O)N1CCC(NC(=O)C2CCCN(Cc3nc(-c4cccc(Cl)c4)oc3C)C2)CC1 (stereo not given)	-8%[46.1 µM]	17	-13%	-10	-19%	16%[38.3 µM]
CC(C)(C)NS(=O)(=O)c1ccc(CCC(=O)Nc2ccc3c(c2)OCO3)cc1	-7%[46.1 µM]	4	0.18µM*	-21	-6%	21%[38.3 µM]
O=C(/C=C/c1ccco1)Nc1ccc(C(=O)N2CCOCC2)cc1	-7%	.	?	14	18µM*	2%
COc1ccccc1NC=C1C(=O)OC2(CCCCC2)OC1=O	?	2	0.056µM*	5	?	2%[38.3 µM]
O=C1c2cccnc2C(Nc2ccc(F)c(Cl)c2)N1Cc1cccs1 (stereo not given)	-41%	.	11µM*	.	.	-13%
Cc1cc(C)c2c(N)c(S(=O)(=O)c3ccccc3)sc2n1	8%[46.1 µM]	10	?	3	?	2%[38.3 µM]
O=C(CSc1n[nH]c(-c2cccs2)n1)N1CCCc2ccccc21	-12%[46.1 µM]	4	-3%	4	6.3µM*	-5%[38.3 µM]
Cc1ccc(S(=O)(=O)/N=C(/c2ccc(F)cc2)N2CCCC2)cc1	0%	.	-9%	.	.	1%
COC(=O)CN1C(=O)C(C)=C(c2ccc(C)cc2)S1(=O)=O	-1%[46.1 µM]	1	?	14	-27%	0%[38.3 µM]
CCOC(=O)N1CCN(C(=O)CSCc2ccccc2C)CC1	-11%[46.1 µM]	3	?	-7	-10%	-6%[38.3 µM]
O=C(CSc1nc2[nH]ncc2c(=O)n1-c1ccccc1Br)NCc1ccccc1Cl	-10%	.	13µM*	.	.	-2%
O=C(CSc1nc2c(c(=O)n1-c1ccc(Br)cc1)SCC2)NCC1CCCO1 (stereo not given)	1%	-6	?	77	-15%	8%
CCOCC(=O)Nc1cccc(Br)c1	4%[46.1 µM]	4	20µM*	25	25µM*	25%[38.3 µM]
O=C(CSc1nnc(NC(=O)c2ccccc2Cl)s1)Nc1ccc2c(c1)oc1ccccc12	1%	.	18µM*	-23	-6%	-4%
CCOC(=O)/C(C#N)=C\c1cc(C)n(-c2ccccc2)c1C	-14%[46.1 µM]	7	?	?	-15%	-6%[38.3 µM]
COc1cccc(C(=O)Nc2cccc(-c3nnc(-c4ccco4)o3)c2)c1	-25%[46.1 µM]	8	?	-2	20µM*	-16%[38.3 µM]
COc1cccc(-c2cc(NCc3ccccc3OC)ncn2)c1	.	.	9%	.	.	13%
CCCOc1ccc(-c2nn(-c3ccccc3)cc2/C=C2\SC(N)=NC2=O)cc1C	-32%	-7	-7%	7	10µM*	-6%
O=C(CSc1nccc(=O)[nH]1)c1ccco1	5%	.	-7%	.	.	-2%
CCCCNC(=O)Cc1c(O)c2ccccc2[nH]c1=O	-11%[46.1 µM]	6	?	-112*	-25%	30%[38.3 µM]
Cc1ccc(OCC(=O)Nc2ccc([N+](=O)[O-])cc2)cc1	8%	.	9%	56	2%	-6%
SMILES	NPSR antagonist	IMPase inh	ALDH1A1 block	PNC assembly inh	HPGD inh	IMPase Li inh
CCn1c(=N)n(CC(=O)C(C)(C)C)c2ccccc21	-5%[46.1 µM]	-3	?	?	?	54%[38.3 µM]
O=C(Nc1ccc(Cl)cc1)/C(=C/c1cccc(O)c1)c1nc2ccccc2s1	10µM*	.	-11%	?	-5%	18%
CCC(=O)Nc1ccc(C(=O)CSc2nnc(-c3ccc(O)cc3)n2CC2CCCO2)cc1 (stereo not given)	-20%[46.1 µM]	-4	25µM*	?	-7%	13%[38.3 µM]
Cc1ccc2cc(CN(Cc3nnnn3Cc3ccco3)CC3CCCO3)c(=O)[nH]c2c1C (stereo not given)	-13%[46.1 µM]	1	1.8µM*	?	-25%	22%[38.3 µM]
Cc1cccc(/C=N/n2c(-c3cc(-c4ccccc4)n[nH]3)n[nH]c2=S)c1	-32%	.	-7%	-11	5µM*	-3%
COc1ccc(C(=O)NC(=S)Nc2nnn(C)n2)cc1	19%	.	11µM*	-8	-30%	-6%
Cc1ccc(N2NC(=O)/C(=C\c3cc4c(cc3[N+](=O)[O-])OCO4)C2=O)cc1C	-29%	.	18µM*	30	4µM*	19%
COC(=O)[C@H]1C[C@@H]1[C@H](NC(=O)OCc1ccccc1)c1ccccc1	1%	.	?	61	-13%	11%
O=C(NCc1ccccc1)N(Cc1cc2cc3c(cc2[nH]c1=O)OCCO3)CC1CCCO1 (stereo not given)	-12%[46.1 µM]	4	?	13	?	-9%[38.3 µM]
COC(=O)N1CC(c2ccccc2)CC1=O (stereo not given)	2%[46.1 µM]	-4	14%	?	3%	2%[38.3 µM]
Cc1ccc(S(=O)(=O)N[C@H](C(=O)Oc2ccc3c(C(F)(F)F)cc(=O)oc3c2)c2ccccc2)cc1	12%[46.1 µM]	-22	?	-10	?	-30%[38.3 µM]
Cc1nc2c(C#N)c(C)[nH]n2c(=O)c1Cc1ccccc1	-17%[46.1 µM]	5	-7%	72	-20%	-6%[38.3 µM]
Cc1cccc(N2C(=O)C(CC(=O)Nc3cccc(F)c3)N(CCc3ccncc3)C2=O)c1 (stereo not given)	-6%	.	-4%	.	.	12%
CC(C)[C@@H](N)C(=O)N/N=C/c1ccc2ncccc2c1	14%	.	.	.	.	.
CCOc1ccc(Cc2noc3c2C(=O)CC(C)(C)C3)cc1OCC	-14%	.	11µM*	.	.	15%
COC(=O)c1nn2c(C(F)(F)F)cc(-c3ccc(Br)o3)nc2c1Br	-1%[46.1 µM]	-10	14µM*	-18	-8%	-15%[38.3 µM]
COc1cccc(Nc2ncc3nc(-c4cccs4)c(=O)n(C[C@H]4CCCO4)c3n2)c1	.	.	-1%	.	.	5%
CC1CC(C)CN(C(=O)c2ccc3c(=O)n(Cc4ccc5c(c4)OCO5)c(=S)[nH]c3c2)C1 (stereo not given)	-27%[46.1 µM]	11	1.4µM*	?	16µM*	-17%[38.3 µM]
CCOC(=O)Nc1sc(NS(=O)(=O)c2ccc(C)cc2)nc1C	-9%[46.1 µM]	8	?	26	-6%	43%[38.3 µM]
CC(=O)C1C(c2cn(-c3ccccc3)nc2-c2cccs2)NC(=O)NC1(O)C(F)(F)F (stereo not given)	-10%[46.1 µM]	-7	22µM*	1	-14%	-15%[38.3 µM]
CCOc1cccc2cc(C(=O)Nc3ccccc3-c3ccccc3)c(=O)oc12	-13%	.	0.14µM*	59	-15%	-3%
CCOC(=O)CN1C(=O)S/C(=C/C=C/c2ccc(N(C)C)cc2)C1=O	-23%	.	25µM*	31	-5%	3%
O=C(NCc1ccco1)C1CC(=O)N(CCc2ccccc2)C1 (stereo not given)	12%[46.1 µM]	13	22µM*	40	-8%	5%[38.3 µM]
O=S(=O)(C/C(=C/CO)S(=O)(=O)c1ccccc1)c1ccccc1	-14%[46.1 µM]	9	13µM*	-95*	-5%	26%[38.3 µM]
COC(=O)C1(C(=O)OC)Sc2ccccc2C1=O	-7%[46.1 µM]	0	?	34	?	8%[38.3 µM]
CCCCOC(=O)Nc1ccc(C(C)C)cc1	13%[46.1 µM]	6[0.0738 µM]	2%	0	13µM*	13%
